# Values joined by “and” are separate entries in the source; they are usually repeats but may differ in a detail not shown here. Equal entries are not always repeated. Screen size: about 5,500 compounds; about 2,000 (36%) were called active. About 18% were inconclusive and are not listed. The list shows a part of the results. A number with no mark means an inactive call. Rule as the data show it: active = normalized growth mostly below about 0.91 (no sharp cut-off); inconclusive = no clear call, values can overlap the other calls; inactive = mostly above about 0.92.
# Test: chemical genetic growth profiling, strain panel (AID 1159580);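 also: tested at 20 µM; growth read once vehicle control cultures reached saturation at 30 °C; 1 = growth at the plate median or of vehicle wells; lower values mean less growth of the strain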
# Conditions: S. cerevisiae deletion strains, growth OD
structure (smiles),measurement,setting,value
C=CC(C1=CC(=O)C(OC)=CC1=O)c1ccc(OC)cc1 (stereo unspecified),normalized growth,"locus YAL013W, strain DEP1, hits give low values",0.956
same,normalized growth,"locus YAL021C, strain ccr4, hits give low values",0.873 (active)
same,normalized growth,"locus YAL026C, strain drs2, hits give low values",0.765 (active)
same,normalized growth,"locus YAL030W, strain snc1, hits give low values",0.893 (active)
same,normalized growth,"locus YBL061C, strain skt5, hits give low values",0.872 (active)
same,normalized growth,"locus YBR009C, strain hhf1, hits give low values",0.661 (active)
same,normalized growth,"locus YBR021W, strain FUR4, hits give low values",0.957
same,normalized growth,"locus YBR023C, strain chs3, hits give low values",0.853 (active)
same,normalized growth,"locus YBR171W, strain sec66, hits give low values",0.983
same,normalized growth,"locus YBR229C, strain ROT2, hits give low values",0.968
same,normalized growth,"locus YBR231C, strain swc5, hits give low values",0.854 (active)
same,normalized growth,"locus YBR279W, strain paf1, hits give low values",0.883 (active)
same,normalized growth,"locus YCL011C, strain gbp2, hits give low values",0.857 (active)
same,normalized growth,"locus YCL016C, strain dcc1, hits give low values",0.81 (active)
same,normalized growth,"locus YCL029C, strain bik1, hits give low values",0.917
same,normalized growth,"locus YCL061C, strain MRC1, hits give low values",0.981
same,normalized growth,"locus YCL069W, strain vba3, hits give low values",0.911 (active)
same,normalized growth,"locus YCR088W, strain abp1, hits give low values",0.983
same,normalized growth,"locus YDL005C, strain med2, hits give low values",1.01
same,normalized growth,"locus YDL035C, strain GPR1, hits give low values",0.896
same,normalized growth,"locus YDL040C, strain nat1, hits give low values",0.975
same,normalized growth,"locus YDL074C, strain BRE1, hits give low values",0.827
same,normalized growth,"locus YDL101C, strain DUN1, hits give low values",0.939
same,normalized growth,"locus YDL134C, strain PPH21, hits give low values",0.961
same,normalized growth,"locus YDL185W, strain tfp1, hits give low values",0.976
same,normalized growth,"locus YDL192W, strain arf1, hits give low values",0.871 (active)
same,normalized growth,"locus YDR001C, strain nth1, hits give low values",0.982
same,normalized growth,"locus YDR069C, strain doa4, hits give low values",0.889 (active)
same,normalized growth,"locus YDR101C, strain arx1, hits give low values",0.906 (active)
same,normalized growth,"locus YDR137W, strain rgp1, hits give low values",0.596 (active)
same,normalized growth,"locus YDR150W, strain NUM1, hits give low values",0.985
same,normalized growth,"locus YDR159W, strain sac3, hits give low values",0.813 (active)
same,normalized growth,"locus YDR162C, strain NBP2, hits give low values",0.801 (active)
same,normalized growth,"locus YDR195W, strain ref2",1.16 [resistant] (active)
same,normalized growth,"locus YDR297W, strain sur2, hits give low values",0.934
same,normalized growth,"locus YDR318W, strain mcm21, hits give low values",0.843 (active)
same,normalized growth,"locus YDR334W, strain swr1, hits give low values",0.918
same,normalized growth,"locus YDR335W, strain msn5, hits give low values",0.94
same,normalized growth,"locus YDR388W, hits give low values",0.601 (active)
same,normalized growth,"locus YDR392W, strain spt3, hits give low values",0.23 (active)
same,normalized growth,"locus YDR502C, strain sam2, hits give low values",0.893 (active)
same,normalized growth,"locus YEL003W, strain gim4, hits give low values",0.803 (active)
same,normalized growth,"locus YEL037C, strain rad23, hits give low values",0.946
same,normalized growth,"locus YEL061C, strain CIN8 (second series), hits give low values",0.876 (active)
same,normalized growth,"locus YEL061C, strain CIN8, hits give low values",0.982
same,normalized growth,"locus YER015W, strain faa2, hits give low values",0.906 (active)
same,normalized growth,"locus YER016W, strain bim1, hits give low values",0.912 (active)
same,normalized growth,"locus YER110C, hits give low values",0.905
same,normalized growth,"locus YER111C, strain swi4, hits give low values",0.984
same,normalized growth,"locus YER155C, strain BEM2 (second series), hits give low values",0.476 (active)
same,normalized growth,"locus YER155C, strain BEM2, hits give low values",0.973
same,normalized growth,"locus YER167W, strain BCK2, hits give low values",0.829 (active)
same,normalized growth,"locus YFR010W, strain ubp6, hits give low values",0.887 (active)
same,normalized growth,"locus YGL078C, strain dbp3, hits give low values",0.978
same,normalized growth,"locus YGL086W, strain mad1, hits give low values",0.87 (active)
same,normalized growth,"locus YGL167C, strain pmr1, hits give low values",0.978
same,normalized growth,"locus YGL173C, strain kem1, hits give low values",0.853 (active)
same,normalized growth,"locus YGL227W, strain vid30, hits give low values",0.993
same,normalized growth,"locus YGL240W, strain doc1, hits give low values",0.743 (active)
same,normalized growth,"locus YGL248W, strain PDE1, hits give low values",0.948
same,normalized growth,"locus YGL253W, strain hxk2, hits give low values",0.813 (active)
same,normalized growth,"locus YGR078C, strain PAC10, hits give low values",0.875
same,normalized growth,"locus YGR135W, strain pre9, hits give low values",0.856 (active)
same,normalized growth,"locus YGR229C, strain SMI1, hits give low values",0.812
same,normalized growth,"locus YGR252W, strain gcn5, hits give low values",0.77
same,normalized growth,"locus YHR013C, strain ard1, hits give low values",0.6 (active)
same,normalized growth,"locus YHR027C, strain rpn1, hits give low values",0.948
same,normalized growth,"locus YHR030C, strain SLT2, hits give low values",0.957 and 1
same,normalized growth,"locus YHR079C, strain IRE1 (second series), hits give low values",0.893 (active)
same,normalized growth,"locus YHR079C, strain IRE1, hits give low values",1.03
same,normalized growth,"locus YHR094C, strain hxt1, hits give low values",0.947
same,normalized growth,"locus YHR129C, strain ARP1, hits give low values",0.939
same,normalized growth,"locus YHR142W, strain chs7, hits give low values",0.637 (active)
same,normalized growth,"locus YHR200W, strain rpn10, hits give low values",0.907 (active)
same,normalized growth,"locus YIL066C, strain RNR3, hits give low values",0.879
same,normalized growth,"locus YIL073C, strain SPO22, hits give low values",0.929
same,normalized growth,"locus YIL125W, strain kgd1, hits give low values",0.952
same,normalized growth,"locus YIR030C, strain dcg1, hits give low values",0.882 (active)
same,normalized growth,"locus YJL092W, strain hpr5, hits give low values",0.948
same,normalized growth,"locus YJL095W, strain BCK1 (second series), hits give low values",0.809 (active)
same,normalized growth,"locus YJL095W, strain BCK1, hits give low values",0.894 and 1.04
same,normalized growth,"locus YJL115W, strain asf1, hits give low values",0.973
same,normalized growth,"locus YJL129C, strain trk1, hits give low values",0.868 (active)
same,normalized growth,"locus YJL134W, strain LCB3, hits give low values",0.967
same,normalized growth,"locus YJL154C, strain vps35, hits give low values",0.96
same,normalized growth,"locus YJL164C, strain tpk1, hits give low values",0.759 (active)
same,normalized growth,"locus YJL166W, strain qcr8, hits give low values",0.588 (active)
same,normalized growth,"locus YJL168C, strain set2, hits give low values",0.947
same,normalized growth,"locus YJL187C, strain SWE1 (second series), hits give low values",0.933
same,normalized growth,"locus YJL187C, strain SWE1, hits give low values",0.841 (active)
same,normalized growth,"locus YJR043C, strain POL32, hits give low values",0.832 (active)
